Assay outcomes as filed in PubChem.
D2 PAM-1 – potentiates the human D2 dopamine receptor allosterically; DiscoveRx D2 beta-arrestin cells, luminescence, 90 min; 100% = 57 uM dopamine signal; potentiation, % (no concentration beside the values); hit rate 0.23% among 360,000; AID 624464; in the data active means potentiation above about 50%; inconclusive means mostly about 30% to 49%
Target sequence (P14416 whole entry, looked up): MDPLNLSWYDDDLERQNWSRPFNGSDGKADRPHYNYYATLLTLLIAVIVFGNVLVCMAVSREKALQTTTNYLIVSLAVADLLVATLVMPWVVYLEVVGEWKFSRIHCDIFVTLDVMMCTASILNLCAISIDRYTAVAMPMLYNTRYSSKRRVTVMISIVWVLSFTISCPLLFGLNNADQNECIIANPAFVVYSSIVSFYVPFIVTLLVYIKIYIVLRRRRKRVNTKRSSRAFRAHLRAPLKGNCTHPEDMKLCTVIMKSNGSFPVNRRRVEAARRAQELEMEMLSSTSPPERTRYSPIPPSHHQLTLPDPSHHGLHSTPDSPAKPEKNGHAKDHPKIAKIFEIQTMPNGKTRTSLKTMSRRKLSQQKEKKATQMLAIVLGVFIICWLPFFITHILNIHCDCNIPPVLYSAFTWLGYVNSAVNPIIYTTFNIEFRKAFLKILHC
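PathHunter beta-arrestin assay in DiscoveRx D2 cells. Compounds were added with an EC20 of dopamine (50 nM final) for 90 min at 37 deg C. Luminescence was read 1 h after detection reagent, with 57 uM dopamine as the EC100 control.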
D2 antagonist – antagonizes the human D2 dopamine receptor; HEK293 TREx D2 cells, calcium flux, dopamine EC80; hit rate 2% among 340,000; inhibition, % at 10 µM; P14416; AID 485344; in the data active means inhibition above about 30%; inactive means below that, where a call was filed
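Tetracycline-induced HEK293 T-REx cells expressing D2 force-coupled to calcium signalling were dye-loaded, exposed to compound for 180 s, then challenged with an EC80 of dopamine; calcium flux was followed kinetically for a further 180 s.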
D2 ag-1 – agonists of human D2 dopamine receptor | P14416 | HEK293 T-REx D2 cells, calcium flux agonist mode | activation, % at 2 µM | hit rate 0.53% among 340,000;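 active means activation over 3 SD above normal in the single-dose calcium agonist read, cut at about 30% in these data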
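HEK293 Trex D2 cells, tetracycline-induced, o/n 30 C 5% CO2; no-wash Ca dye, RT 30–90 min; 10-cycle baseline, 23 nl cpd added, kinetic Ca read 180 s; agonist hits = positive Ca response.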
D2 ag-2 – human D2 receptor agonism in beta-arrestin assay | P14416 | DiscoveRx PathHunter D2 beta-arrestin, luminescence, 90 min; 100% = 57 uM dopamine signal | activation, % (concentration not given with the values) | hit rate 0.084% among 360,000 | AID 624465; in the data active means activation above about 40%; inconclusive means between about 15% and that limit
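Agonist mode: compounds alone added to overnight-plated D2 PathHunter cells for 90 min at 37 C, with 57 uM final dopamine (EC100) defining full response. Beta-arrestin recruitment detected by chemiluminescent reagent, read after 1 h at ambient temperature.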
D2 PAM-2 – positive allosteric modulators of human D2 dopamine receptor; HEK293 T-REx D2, calcium flux, EC20 dopamine potentiation; potentiation, % at 10 µM; P14416; hit rate 0.34% among 340,000;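 active means potentiation over 3 SD above the plate norm, cut at about 30% in these data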
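Tetracycline-induced Hek293 Trex D2 cells, force-coupled to calcium, loaded with no-wash calcium dye. Compound added with 180 s kinetic read for agonism, then EC20 dopamine and a further 180 s read for potentiation.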
A number is an active result. In the library only some 2.4% were active in any assay of this set; here they are far more common.

For Cc1ccc(-c2nn(-c3ccccc3)cc2CNCc2ccccc2)cc1 the results were D2 PAM-1 inactive, D2 antagonist 51.0, D2 ag-1 inactive, D2 ag-2 inactive and D2 PAM-2 inactive.
For O=C(Nc1nc2n(n1)C(c1ccc(Cl)cc1)CC(c1ccc(Cl)cc1)N2)c1ccco1 (stereo unspecified) the results were D2 PAM-1 inactive, D2 antagonist 32, D2 ag-1 inactive, D2 ag-2 inactive and D2 PAM-2 inactive.
Brc1ccc(C2=Nc3cccc4cccc(c34)N2)o1 was read as D2 PAM-1 84.0, D2 antagonist inactive, D2 ag-1 inactive, D2 ag-2 inconclusive and D2 PAM-2 inactive.
COc1cc2[nH]c(C(=O)N3CCN(C)CC3)cc2c(OC)c1OC was read as D2 PAM-1 inactive, D2 antagonist inactive, D2 ag-1 inactive, D2 ag-2 inactive and D2 PAM-2 inactive.
CC(C)CNC(=O)COC(=O)c1ccc([N+](=O)[O-])cc1Cl was read as D2 PAM-1 56.6, D2 antagonist inactive, D2 ag-1 inactive, D2 ag-2 inactive and D2 PAM-2 inactive.
`Cc1ccc(C)c(N2CCN(C(=O)c3cc4c(=O)oc5ccccc5c4s3)CC2)c1` gave D2 ag-1 inactive and D2 PAM-2 inactive.
For Cc1nn(CC(=O)NCCCc2ccccc2)c(=O)c2cc3occc3n12 the results were D2 PAM-1 inactive, D2 antagonist 32, D2 ag-1 inactive, D2 ag-2 inactive and D2 PAM-2 inactive.
Screening O=C(CSc1nc2c([nH]c3ccccc32)c(=O)n1-c1ccc(F)cc1)NC1CCCCC1 returned D2 ag-1 inactive and D2 PAM-2 inactive.
For C=Cc1ccc(CSc2nc(-c3ccc(C)cc3)nc3c2Cc2c(CO)cnc(C)c2O3)cc1 the results were D2 ag-1 inactive and D2 PAM-2 inactive.
COc1ccc(OC)c(CN2CCN(c3ccccc3OC)CC2)c1 was read as D2 PAM-1 inactive, D2 antagonist inactive, D2 ag-1 inactive, D2 ag-2 inactive and D2 PAM-2 inactive.
`COC(=O)Cn1c(CN2CCN(c3ccc(F)cc3)CC2)nc2c1c(=O)n(C)c(=O)n2C` gave D2 PAM-1 inactive, D2 antagonist 30, D2 ag-1 inactive, D2 ag-2 inactive and D2 PAM-2 inactive.
CNCc1c(OCc2ccc(F)cc2)ccc2ccccc12 was read as D2 PAM-1 inactive, D2 antagonist 74, D2 ag-1 inactive, D2 ag-2 inactive and D2 PAM-2 inactive.
Screening O=C(Nc1ccc2c(c1)CCCN2C(=O)c1ccco1)c1cc([N+](=O)[O-])ccc1Cl returned D2 PAM-1 56, D2 antagonist inactive, D2 ag-1 inactive, D2 ag-2 inactive and D2 PAM-2 inactive.
CCC1CCCCN1C(=O)N[C@@H](CCSC)C(=O)OC (stereo partly specified) was read as D2 PAM-1 inactive, D2 antagonist 36.7, D2 ag-1 inactive, D2 ag-2 inactive and D2 PAM-2 inactive.
COc1ccc(C(=O)N2CC(=O)Nc3ccc(C)cc3C2c2ccc(F)cc2)c(OC)c1 (stereo unspecified) was read as D2 ag-1 inactive and D2 PAM-2 inactive.
Screening COc1ccc(CC(=O)NCCc2cnc[nH]2)cc1 returned D2 PAM-1 inactive, D2 antagonist inactive, D2 ag-1 inactive, D2 ag-2 inactive and D2 PAM-2 inactive.
Screening COc1cccc(CNC(=O)CN2C(=O)COc3ccc(S(=O)(=O)Nc4ccccc4)cc32)c1 returned D2 ag-1 inactive and D2 PAM-2 inactive.
Cc1csc(NC(=O)C2CC(=O)N(c3ccc(C)c(C)c3)C2)n1 (stereo unspecified) was read as D2 PAM-1 inactive, D2 antagonist 50.8, D2 ag-1 inactive, D2 ag-2 inactive and D2 PAM-2 inactive.
For Cc1nc([N+](=O)[O-])c(Br)n1CC(=O)c1cccc([N+](=O)[O-])c1 the results were D2 PAM-1 inactive, D2 antagonist inactive, D2 ag-1 inactive, D2 ag-2 inactive and D2 PAM-2 inactive.
Screening Nc1ccc(-c2nc3ncccc3o2)cc1 returned D2 PAM-1 inactive, D2 antagonist 32.8, D2 ag-1 inactive, D2 ag-2 inactive and D2 PAM-2 inactive.
`CCOC(=O)C1CCN(C/C=C/c2ccccc2OC)CC1` gave D2 PAM-1 inactive, D2 antagonist inactive, D2 ag-1 inactive, D2 ag-2 inactive and D2 PAM-2 inactive.
Screening COc1cc(OC)cc(C(=O)NC(=S)Nc2ccc(NC(=O)c3ccco3)cc2)c1 returned D2 PAM-1 inactive, D2 antagonist inactive, D2 ag-1 inactive, D2 ag-2 inactive and D2 PAM-2 37.
Screening Cn1cccc1-c1cc(C(=O)N/N=C/c2cc(Br)ccc2O)[nH]n1 returned D2 PAM-1 inactive and D2 ag-2 inactive.
c1ccc(OCCOCCN2CCN(C(c3ccccc3)c3ccccc3)CC2)cc1 was read as D2 PAM-1 inactive, D2 antagonist inactive, D2 ag-1 inactive, D2 ag-2 inactive and D2 PAM-2 inactive.
For O=C1/C(=C/c2cccc(Cl)c2)SC(=S)N1CCC(=O)N1CCCCC1CCO (stereo unspecified) the results were D2 PAM-1 inactive, D2 antagonist inactive, D2 ag-1 inactive, D2 ag-2 inactive and D2 PAM-2 inactive.
`CC1(C)Cc2c(c(N3CCOCC3)nc3sc(C(N)=O)c(N)c23)CO1` gave D2 PAM-1 inactive, D2 antagonist inactive, D2 ag-1 inactive, D2 ag-2 inactive and D2 PAM-2 inactive.
For COc1ccc(C)cc1NC(=O)Cn1c(=O)n(Cc2nc(C)no2)c(=O)c2ccccc21 the results were D2 ag-1 inactive and D2 PAM-2 inactive.
For COc1ccc(OCCN2CCN(S(=O)(=O)c3ccccc3C(F)(F)F)CC2)cc1 the results were D2 PAM-1 inactive, D2 antagonist inactive, D2 ag-1 inactive, D2 ag-2 inactive and D2 PAM-2 inactive.
For CS(=O)(=O)Nc1ccc2[nH]c(=O)[nH]c2c1 the results were D2 PAM-1 inactive, D2 antagonist inactive, D2 ag-1 inactive, D2 ag-2 inactive and D2 PAM-2 inactive.
`Cc1ccc(SCC(=O)Nc2ccc(C(=O)Nc3ccc(O)cc3)cc2)cc1` gave D2 PAM-1 inactive, D2 antagonist 71.8, D2 ag-1 inactive, D2 ag-2 inactive and D2 PAM-2 inactive.
COCCNc1nc(-c2cc3ccccc3o2)cs1 was read as D2 PAM-1 inactive, D2 antagonist 38, D2 ag-1 inactive, D2 ag-2 inactive and D2 PAM-2 inactive.
For COc1ccccc1NS(=O)(=O)c1ccc(C)c(C(=O)NC2CCN(Cc3ccccc3)CC2)c1 the results were D2 PAM-1 inactive, D2 antagonist 76.6, D2 ag-1 inactive, D2 ag-2 inactive and D2 PAM-2 inactive.
`N/C(=N\OC(=O)c1cc(-c2ccccc2)nc2ccccc12)c1ccccn1` gave D2 PAM-1 inactive, D2 antagonist inactive, D2 ag-1 inactive, D2 ag-2 48 and D2 PAM-2 inactive.
